Binding signal data for 1 sequence are collected here from PMC7862700, “An all-to-all approach to the identification of sequence-specific readers for epigenetic DNA modifications on cytosine”.

Holding throughout (experiment): DAPPL (digital affinity profiling via proximity ligation, sequencing); 10 mM Tris-HCl pH 7.5, 50 mM NaCl, 1 mM DTT, 4% glycerol, room temperature, 30 min; GST-TFs on glutathione beads, 16-mer random dsDNA library, 0.1% formaldehyde crosslink after washing; high values mean tight binding
Common to all, as to conditions: protein: recombinant; tags: N-terminal GST; dsDNA, one strand shown

The target in one assay is T1, FLI1 (Homo sapiens, UniProt Q01543 1-452).
T1 sequence: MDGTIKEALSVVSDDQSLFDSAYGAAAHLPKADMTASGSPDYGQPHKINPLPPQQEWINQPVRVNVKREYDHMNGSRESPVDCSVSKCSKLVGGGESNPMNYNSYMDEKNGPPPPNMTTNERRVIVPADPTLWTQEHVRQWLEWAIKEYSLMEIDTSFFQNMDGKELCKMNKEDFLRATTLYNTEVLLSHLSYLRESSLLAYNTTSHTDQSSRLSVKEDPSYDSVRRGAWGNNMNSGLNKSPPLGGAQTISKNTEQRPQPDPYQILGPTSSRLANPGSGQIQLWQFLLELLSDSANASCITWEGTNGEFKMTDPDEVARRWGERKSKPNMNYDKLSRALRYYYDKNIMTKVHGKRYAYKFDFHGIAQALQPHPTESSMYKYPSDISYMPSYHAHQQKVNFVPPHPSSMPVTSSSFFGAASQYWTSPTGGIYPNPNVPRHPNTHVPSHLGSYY
The essentials:
(§1)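 Beads coated with glutathione captured GST-fused human transcription factors that had been expressed in yeast, and the factors were then given DNA barcodes and pooled with a tag-only sample. The pools were incubated with 200 nmole of a random double-stranded 16-mer DNA library in Tris/NaCl/DTT/glycerol buffer for 30 min at room temperature, washed, crosslinked with 0.1% formaldehyde and proximity-ligated with BsaI/T4 ligase at 37 °C for 1 h. PCR amplification and Illumina NextSeq500 sequencing came last. Binding signal is each hexamer's read frequency for a factor divided by its frequency for the tag-only sample.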

In another assay the target is T2, ELK1 (Homo sapiens, UniProt P19419 1-428).
T2 sequence: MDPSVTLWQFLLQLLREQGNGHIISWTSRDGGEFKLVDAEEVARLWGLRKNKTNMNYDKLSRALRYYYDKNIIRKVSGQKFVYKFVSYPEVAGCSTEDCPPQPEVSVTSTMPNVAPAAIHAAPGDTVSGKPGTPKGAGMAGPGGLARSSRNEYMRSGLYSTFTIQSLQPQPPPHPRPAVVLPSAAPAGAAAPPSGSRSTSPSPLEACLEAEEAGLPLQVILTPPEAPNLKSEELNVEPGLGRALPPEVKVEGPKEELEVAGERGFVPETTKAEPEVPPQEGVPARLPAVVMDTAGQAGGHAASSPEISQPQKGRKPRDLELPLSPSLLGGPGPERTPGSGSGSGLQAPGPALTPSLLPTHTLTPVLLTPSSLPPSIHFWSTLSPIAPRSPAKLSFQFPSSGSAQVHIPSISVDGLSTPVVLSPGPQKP
The essentials:
as §1

The target of a further assay is T3, GABPA (Homo sapiens, UniProt Q06546 1-454).
T3 sequence: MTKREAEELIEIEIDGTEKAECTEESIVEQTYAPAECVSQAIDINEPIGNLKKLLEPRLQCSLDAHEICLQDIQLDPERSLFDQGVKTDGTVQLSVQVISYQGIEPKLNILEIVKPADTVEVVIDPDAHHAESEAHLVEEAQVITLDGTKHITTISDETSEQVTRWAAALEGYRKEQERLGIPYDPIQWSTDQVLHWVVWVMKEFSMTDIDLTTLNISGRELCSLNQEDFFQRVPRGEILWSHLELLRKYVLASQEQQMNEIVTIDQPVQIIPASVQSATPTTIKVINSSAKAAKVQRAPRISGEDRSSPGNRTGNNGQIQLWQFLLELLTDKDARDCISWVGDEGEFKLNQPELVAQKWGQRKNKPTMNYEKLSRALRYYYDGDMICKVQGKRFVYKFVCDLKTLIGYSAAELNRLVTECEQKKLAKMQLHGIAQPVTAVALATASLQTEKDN
In short, it runs like this:
as §1

The next assay deals with T4, ERG (Homo sapiens, UniProt P11308 1-479).
T4 sequence: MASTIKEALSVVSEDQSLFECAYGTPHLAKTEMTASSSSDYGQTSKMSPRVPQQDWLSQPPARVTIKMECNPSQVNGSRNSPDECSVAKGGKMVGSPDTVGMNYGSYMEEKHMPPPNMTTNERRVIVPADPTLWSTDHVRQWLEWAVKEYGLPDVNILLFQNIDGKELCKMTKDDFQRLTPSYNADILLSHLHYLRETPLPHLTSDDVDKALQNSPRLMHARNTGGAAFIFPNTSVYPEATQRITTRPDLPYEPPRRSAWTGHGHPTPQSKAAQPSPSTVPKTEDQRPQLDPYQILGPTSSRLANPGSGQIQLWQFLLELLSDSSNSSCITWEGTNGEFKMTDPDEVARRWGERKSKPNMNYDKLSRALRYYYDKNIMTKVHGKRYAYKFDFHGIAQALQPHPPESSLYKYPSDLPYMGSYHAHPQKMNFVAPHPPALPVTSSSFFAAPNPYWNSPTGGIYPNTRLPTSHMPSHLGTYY
In short, it runs like this:
as §1

In the next assay the target is ELF1 (Homo sapiens, UniProt P32519 1-619). The essentials: as §1
For a further assay, the target named is T5, EHF (Homo sapiens, UniProt Q9NZC4 1-300).
T5 sequence: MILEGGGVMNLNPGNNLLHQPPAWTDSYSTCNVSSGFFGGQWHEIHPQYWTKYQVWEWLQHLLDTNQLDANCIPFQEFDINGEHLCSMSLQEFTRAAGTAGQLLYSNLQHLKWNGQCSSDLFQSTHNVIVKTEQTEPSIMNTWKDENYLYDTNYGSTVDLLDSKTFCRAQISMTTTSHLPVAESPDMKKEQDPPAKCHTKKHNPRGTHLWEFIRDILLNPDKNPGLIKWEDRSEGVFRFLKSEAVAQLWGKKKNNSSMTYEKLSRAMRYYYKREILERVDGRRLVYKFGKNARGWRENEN
The essentials: as §1

Another assay addresses SPI1 (Homo sapiens, UniProt P17947 1-270). In short, it runs like this:
as §1

Another assay has as its target SPIB (Homo sapiens, UniProt Q01892 1-262). The essentials: as §1
The next assay deals with T6, ELK3 (Homo sapiens, UniProt P41970 1-407).
T6 sequence: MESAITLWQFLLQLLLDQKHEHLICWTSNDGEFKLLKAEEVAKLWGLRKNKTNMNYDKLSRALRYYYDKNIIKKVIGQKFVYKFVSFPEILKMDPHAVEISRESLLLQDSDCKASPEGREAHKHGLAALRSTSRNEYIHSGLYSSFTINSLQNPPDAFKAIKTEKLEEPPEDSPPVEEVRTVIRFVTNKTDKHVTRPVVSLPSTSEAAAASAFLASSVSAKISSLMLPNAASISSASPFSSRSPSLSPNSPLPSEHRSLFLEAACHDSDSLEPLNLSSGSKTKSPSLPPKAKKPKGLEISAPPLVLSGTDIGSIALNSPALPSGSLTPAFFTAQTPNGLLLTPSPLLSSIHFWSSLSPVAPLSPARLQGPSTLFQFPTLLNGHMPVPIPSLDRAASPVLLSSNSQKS
The essentials:
as §1

Another assay deals with T7, FEV (Homo sapiens, UniProt Q99581 1-238).
T7 sequence: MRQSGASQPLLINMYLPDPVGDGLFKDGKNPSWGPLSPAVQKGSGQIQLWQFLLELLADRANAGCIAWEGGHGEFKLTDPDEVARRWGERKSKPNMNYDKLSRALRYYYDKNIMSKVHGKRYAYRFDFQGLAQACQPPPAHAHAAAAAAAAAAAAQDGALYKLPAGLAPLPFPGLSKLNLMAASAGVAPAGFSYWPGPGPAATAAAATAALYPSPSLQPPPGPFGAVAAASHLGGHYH
In short, it runs like this: as §1

Another assay concerns the target ETV5 (Homo sapiens, UniProt P41161 1-510). The essentials: as §1
Another assay deals with ELF4 (Homo sapiens, UniProt Q99607 1-663). The essentials:
as §1

The target of another assay is ETV1 (Homo sapiens, UniProt P50549 1-477). In short, it runs like this: as §1
The next assay deals with T8, ERF (Homo sapiens, UniProt P50548 1-548).
T8 sequence: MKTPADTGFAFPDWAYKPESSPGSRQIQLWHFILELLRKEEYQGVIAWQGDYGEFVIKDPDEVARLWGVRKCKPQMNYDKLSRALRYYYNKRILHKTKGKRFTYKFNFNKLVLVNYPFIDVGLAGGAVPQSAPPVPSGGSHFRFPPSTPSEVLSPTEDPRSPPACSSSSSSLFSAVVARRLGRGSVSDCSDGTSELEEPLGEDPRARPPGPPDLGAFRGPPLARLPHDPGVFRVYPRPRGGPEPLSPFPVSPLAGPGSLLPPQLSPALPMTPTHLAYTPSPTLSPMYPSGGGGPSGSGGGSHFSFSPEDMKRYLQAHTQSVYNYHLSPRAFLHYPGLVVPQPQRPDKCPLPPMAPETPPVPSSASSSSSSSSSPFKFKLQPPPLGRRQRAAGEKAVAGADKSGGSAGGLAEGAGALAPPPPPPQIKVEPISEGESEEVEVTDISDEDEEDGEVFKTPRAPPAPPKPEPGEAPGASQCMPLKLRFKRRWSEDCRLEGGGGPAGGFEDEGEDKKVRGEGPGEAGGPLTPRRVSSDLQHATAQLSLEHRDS
In short, it runs like this: as §1

A further assay concerns the target T9, ETV3L (Homo sapiens, UniProt Q6ZN32 1-361).
T9 sequence: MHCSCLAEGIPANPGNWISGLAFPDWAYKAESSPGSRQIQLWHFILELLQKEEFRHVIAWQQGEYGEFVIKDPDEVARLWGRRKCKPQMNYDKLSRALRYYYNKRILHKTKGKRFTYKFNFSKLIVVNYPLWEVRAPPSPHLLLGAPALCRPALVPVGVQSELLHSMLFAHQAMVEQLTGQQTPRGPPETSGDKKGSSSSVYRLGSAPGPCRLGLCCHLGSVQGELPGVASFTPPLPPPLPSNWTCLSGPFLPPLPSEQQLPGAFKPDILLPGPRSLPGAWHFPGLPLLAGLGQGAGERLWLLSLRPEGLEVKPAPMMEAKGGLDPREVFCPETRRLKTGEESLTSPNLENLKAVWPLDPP
The essentials:
as §1

A further assay concerns the target T10, ETS2 (Homo sapiens, UniProt P15036 1-469).
T10 sequence: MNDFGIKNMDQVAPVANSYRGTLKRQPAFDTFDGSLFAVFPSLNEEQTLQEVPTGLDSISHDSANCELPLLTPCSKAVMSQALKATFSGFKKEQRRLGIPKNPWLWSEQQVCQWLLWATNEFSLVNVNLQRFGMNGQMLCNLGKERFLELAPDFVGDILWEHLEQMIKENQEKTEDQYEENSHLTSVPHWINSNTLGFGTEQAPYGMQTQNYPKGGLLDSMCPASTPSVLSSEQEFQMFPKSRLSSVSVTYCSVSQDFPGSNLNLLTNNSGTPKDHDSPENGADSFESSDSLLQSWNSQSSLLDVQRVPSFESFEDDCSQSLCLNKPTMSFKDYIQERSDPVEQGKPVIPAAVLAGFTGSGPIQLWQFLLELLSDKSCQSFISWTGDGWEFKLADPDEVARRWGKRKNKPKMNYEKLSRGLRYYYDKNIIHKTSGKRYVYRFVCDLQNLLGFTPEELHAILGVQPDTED
The essentials: as §1

The target of another assay is T11, ELF5 (Homo sapiens, UniProt Q9UKW6-2 1-255).
T11 sequence: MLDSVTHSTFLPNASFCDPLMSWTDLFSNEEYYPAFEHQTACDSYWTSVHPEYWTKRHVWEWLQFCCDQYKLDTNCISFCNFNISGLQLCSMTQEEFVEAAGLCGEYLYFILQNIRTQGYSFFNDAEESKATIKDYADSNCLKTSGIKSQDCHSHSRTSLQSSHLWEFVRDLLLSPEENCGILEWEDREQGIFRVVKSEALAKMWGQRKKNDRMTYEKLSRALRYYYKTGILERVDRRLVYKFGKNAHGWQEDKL
The essentials:
as §1

A further assay deals with T12, ETV3 (Homo sapiens, UniProt P41162-2 1-143).
T12 sequence: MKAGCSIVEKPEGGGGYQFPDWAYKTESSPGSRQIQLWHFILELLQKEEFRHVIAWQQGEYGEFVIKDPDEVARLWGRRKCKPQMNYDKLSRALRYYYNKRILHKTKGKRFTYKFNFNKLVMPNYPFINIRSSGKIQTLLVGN
In short, it runs like this: as §1

The next assay deals with ETV6 (Homo sapiens, UniProt P41212 1-452). The essentials:
as §1

Sequence of ELF4 (Q99607 whole entry): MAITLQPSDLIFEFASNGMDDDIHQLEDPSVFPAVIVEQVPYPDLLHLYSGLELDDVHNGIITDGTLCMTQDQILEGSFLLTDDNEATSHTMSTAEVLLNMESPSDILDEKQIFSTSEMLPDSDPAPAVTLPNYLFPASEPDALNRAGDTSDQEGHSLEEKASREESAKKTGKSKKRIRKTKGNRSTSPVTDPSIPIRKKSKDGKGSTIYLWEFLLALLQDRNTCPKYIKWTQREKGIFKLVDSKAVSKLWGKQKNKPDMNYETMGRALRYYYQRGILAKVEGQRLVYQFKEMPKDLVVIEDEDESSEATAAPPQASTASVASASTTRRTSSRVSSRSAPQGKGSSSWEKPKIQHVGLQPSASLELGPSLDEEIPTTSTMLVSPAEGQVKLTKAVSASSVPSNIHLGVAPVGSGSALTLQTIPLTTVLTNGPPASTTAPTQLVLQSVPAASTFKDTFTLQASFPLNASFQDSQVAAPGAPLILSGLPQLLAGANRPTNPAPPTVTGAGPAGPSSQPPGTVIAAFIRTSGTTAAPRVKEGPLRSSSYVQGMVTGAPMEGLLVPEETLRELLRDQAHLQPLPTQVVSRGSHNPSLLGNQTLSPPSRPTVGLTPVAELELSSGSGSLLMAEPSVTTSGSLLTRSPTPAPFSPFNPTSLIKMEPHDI
Sequence of SPIB (Q01892 whole entry): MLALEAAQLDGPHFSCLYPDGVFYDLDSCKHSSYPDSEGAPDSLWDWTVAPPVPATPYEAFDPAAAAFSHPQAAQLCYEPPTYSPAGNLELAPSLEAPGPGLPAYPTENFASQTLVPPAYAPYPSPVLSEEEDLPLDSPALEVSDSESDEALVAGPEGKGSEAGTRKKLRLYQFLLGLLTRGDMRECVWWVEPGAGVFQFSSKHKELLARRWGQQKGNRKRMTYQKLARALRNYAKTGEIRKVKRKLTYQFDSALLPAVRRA
Sequence of ETV1 (P50549 whole entry): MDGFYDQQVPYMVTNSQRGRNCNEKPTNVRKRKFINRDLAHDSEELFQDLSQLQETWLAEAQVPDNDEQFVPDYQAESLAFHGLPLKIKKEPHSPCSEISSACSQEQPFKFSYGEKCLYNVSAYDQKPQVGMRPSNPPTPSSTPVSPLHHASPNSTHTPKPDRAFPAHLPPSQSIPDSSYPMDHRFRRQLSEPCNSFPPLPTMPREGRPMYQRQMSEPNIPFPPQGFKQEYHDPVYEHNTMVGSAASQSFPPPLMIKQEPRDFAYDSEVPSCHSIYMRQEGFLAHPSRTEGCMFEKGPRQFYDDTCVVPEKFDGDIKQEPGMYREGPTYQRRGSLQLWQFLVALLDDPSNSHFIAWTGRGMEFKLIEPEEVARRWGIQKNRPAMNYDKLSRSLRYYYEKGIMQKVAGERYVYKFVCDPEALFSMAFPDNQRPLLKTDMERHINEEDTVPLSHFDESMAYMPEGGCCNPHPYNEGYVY
Sequence of ETV5 (P41161 whole entry): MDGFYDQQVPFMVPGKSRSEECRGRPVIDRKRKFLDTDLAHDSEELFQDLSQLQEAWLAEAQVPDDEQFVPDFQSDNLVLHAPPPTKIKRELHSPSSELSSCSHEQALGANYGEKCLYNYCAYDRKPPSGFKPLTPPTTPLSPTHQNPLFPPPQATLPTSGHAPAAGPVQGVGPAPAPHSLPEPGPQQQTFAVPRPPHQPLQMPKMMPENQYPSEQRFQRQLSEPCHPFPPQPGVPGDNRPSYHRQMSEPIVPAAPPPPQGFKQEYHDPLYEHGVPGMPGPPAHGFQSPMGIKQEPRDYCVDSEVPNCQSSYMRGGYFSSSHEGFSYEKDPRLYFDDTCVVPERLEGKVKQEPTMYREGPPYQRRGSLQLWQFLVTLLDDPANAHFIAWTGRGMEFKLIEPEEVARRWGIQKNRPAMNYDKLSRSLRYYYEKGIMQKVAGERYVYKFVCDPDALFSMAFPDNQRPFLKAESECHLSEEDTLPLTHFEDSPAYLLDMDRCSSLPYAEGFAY
Sequence of ELF1 (P32519 whole entry): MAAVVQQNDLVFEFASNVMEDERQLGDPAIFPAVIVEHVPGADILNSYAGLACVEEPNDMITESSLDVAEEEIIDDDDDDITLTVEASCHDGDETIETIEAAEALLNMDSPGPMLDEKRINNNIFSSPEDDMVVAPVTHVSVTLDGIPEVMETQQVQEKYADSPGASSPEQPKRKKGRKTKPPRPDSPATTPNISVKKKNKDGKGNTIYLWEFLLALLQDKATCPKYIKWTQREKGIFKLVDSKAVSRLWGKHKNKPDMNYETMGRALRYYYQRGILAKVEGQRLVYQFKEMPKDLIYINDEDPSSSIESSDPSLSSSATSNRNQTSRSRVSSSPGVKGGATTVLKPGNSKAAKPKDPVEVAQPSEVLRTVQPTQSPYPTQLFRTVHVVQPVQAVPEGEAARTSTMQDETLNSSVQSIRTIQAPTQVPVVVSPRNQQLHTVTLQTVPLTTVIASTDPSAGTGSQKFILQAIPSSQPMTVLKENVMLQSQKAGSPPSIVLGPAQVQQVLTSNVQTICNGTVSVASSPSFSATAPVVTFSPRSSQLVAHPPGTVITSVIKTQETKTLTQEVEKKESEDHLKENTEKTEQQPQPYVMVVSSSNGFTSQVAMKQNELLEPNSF
Sequence of ETV6 (P41212 whole entry): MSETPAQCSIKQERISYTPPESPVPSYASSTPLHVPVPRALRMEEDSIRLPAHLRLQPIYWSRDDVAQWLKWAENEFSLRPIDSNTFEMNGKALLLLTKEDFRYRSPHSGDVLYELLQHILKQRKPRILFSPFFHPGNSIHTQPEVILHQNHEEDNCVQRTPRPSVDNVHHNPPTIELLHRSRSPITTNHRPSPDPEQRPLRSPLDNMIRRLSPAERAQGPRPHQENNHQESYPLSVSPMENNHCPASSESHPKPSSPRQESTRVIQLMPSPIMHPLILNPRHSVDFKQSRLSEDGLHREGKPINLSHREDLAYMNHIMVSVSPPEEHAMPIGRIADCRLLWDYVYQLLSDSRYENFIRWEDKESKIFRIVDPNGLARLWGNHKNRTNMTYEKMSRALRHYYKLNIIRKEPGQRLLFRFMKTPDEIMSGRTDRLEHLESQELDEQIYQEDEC

With GCTATC, the binding signal was 1.07 fold enrichment (6-mer frequency, TF over GST control) in the assay with FLI1; 1.07 fold enrichment (6-mer frequency, TF over GST control) with ELK1; 1.1 fold enrichment (6-mer frequency, TF over GST control) with GABPA; 1.13 fold enrichment (6-mer frequency, TF over GST control) with ERG; 1.14 fold enrichment (6-mer frequency, TF over GST control) in the assay with ELF1; 1.14 fold enrichment (6-mer frequency, TF over GST control) with EHF. Besides, the binding signal with SPI1 was 1.12 fold enrichment (6-mer frequency, TF over GST control); with SPIB, 1.1 fold enrichment (6-mer frequency, TF over GST control); with ELK3, 1.12 fold enrichment (6-mer frequency, TF over GST control); with FEV it was 1.08 fold enrichment (6-mer frequency, TF over GST control); with ETV5, 1.09 fold enrichment (6-mer frequency, TF over GST control); with ELF4 it was 1.14 fold enrichment (6-mer frequency, TF over GST control). The binding signal with ETV1 is 1.09 fold enrichment (6-mer frequency, TF over GST control); in the assay with ERF, 1.13 fold enrichment (6-mer frequency, TF over GST control); in the assay with ETV3L it was 1.07 fold enrichment (6-mer frequency, TF over GST control); with ETS2, 1.01 fold enrichment (6-mer frequency, TF over GST control); in the assay with ELF5, 1.04 fold enrichment (6-mer frequency, TF over GST control); with ETV3, 1.03 fold enrichment (6-mer frequency, TF over GST control). Also, in the assay with ETV6, the binding signal is 1.06 fold enrichment (6-mer frequency, TF over GST control).
